# Results filed as inconclusive are left out. Unmarked numbers belong to inactive results. The source made the active and inactive calls. The call rests on the fitted dose curve.
# Assay: Cell Viability - HepG2 (AID 433);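 further: potency for ATP loss meaning cytotoxicity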
# Settings: qHTS
# From the text: NIH Chemical Genomics Center [NCGC]
# NIH Molecular Libraries Screening Centers Network [MLSCN]
# National Institutes of Environmental Health Sciences [NIEHS]
# National Toxicology Program [NTP]
# We have developed a 1536-well cell-based assay for quantitative high throughput screening (qHTS) against a number of cell lines to determine in vitro cytotoxicity of small molecules. This particular assay uses the HepG2 cell line which is derived from hepatocellular carcinoma.
# NCGC Assay Protocol Summary:
# The CellTiter-Glo luminescent cell viability assay (Promega) is a homogeneous method to measure the number of viable cells in culture. The end point readout of this assay is based on quantitation of intracellular ATP, an indicator of metabolic activity, using the luciferase reaction. Luciferase catalyzes the oxidation of beetle Luciferin to oxyluciferin and light in the presence of ATP. The luminescent signal is proportional to amount of ATP present.
# Using the CellTiter-Glo luminescent cell viability assay, the amount of cellular ATP was measured in the HepG2 cell line with complete culture medium following compound treatment for 40 hours. The assay was performed in opaque white Kalypsys 1536-well plates. In the screen, tamoxifen and doxorubicin were used as positive controls. Library compounds were measured for their ability to cause acute toxicity in the cell line, as reflected by a decrease in intracellular ATP levels, in a concentration-dependent manner. Data were normalized to the controls for basal activity (DMSO only) and 100% inhibition (100 uM tamoxifen). AC50 values were determined from concentration-response data modeled with the standard Hill equation.
# qHTS protocol fo CellTiter Glo HepG2 cellular assay
# [Step] [Parameter] [Value] [Description]
# 1. Reagent; 5 uL; 1500 HepG2 cells/well
# 2. Time; 5 hr; 37 °C incubation
# 4. Controls; 23 nL; Tamoxifen 0.34 uM to 100 uM & Doxorubicin 0.02 nM to 100 uM
# 5. Time; 40 hr; 37 °C incubation
# 6. Reagent; 5 uL; CellTiter Glo reagent
# 7. Time; 20 min; Room Temperature
# 8. Detection; Luminescence; Viewlux plate reader
# Keywords: cell viability, cytotoxicity, HepG2 cell line, luminescence, NTPHTS, NTPHTS_NCGC, NIEHS, EPA, DSSTox, MLSMR, MLSCN, NIH Roadmap, qHTS, NCGC
# Potency means the concentration at half of the fitted maximal effect.
row,SMILES,Potency
1,COc1cc([C@H]2Oc3cc([C@H]4Oc5cc(O)cc(O)c5C(=O)[C@@H]4O)ccc3O[C@@H]2CO)ccc1O,> 92 µM
2,NCCNc1cccc2ccccc12,> 92 µM
3,CCOc1ccc(NC(C)=O)cc1,> 92 µM
4,CCCCC(CC)COC(=O)c1ccc(N(C)C)cc1 (stereo not given),> 92 µM
5,COc1ccc(C(=O)c2ccccc2)c(O)c1,> 92 µM
6,C=C[C@H]1CN2CC[C@H]1C[C@@H]2[C@@H](O)c1ccnc2ccc(OC)cc12,> 92 µM
7,COc1ccc(C(Cl)=C(c2ccc(OC)cc2)c2ccc(OC)cc2)cc1,> 92 µM
8,C/C=C/c1ccc(O)c(OC)c1,> 92 µM
9,NC(=O)c1ccccc1O,> 92 µM
10,CCOc1ccccc1C(N)=O,> 92 µM
11,Oc1ccc(Cl)cc1Cc1cc(Cl)ccc1O,40.6 µM (active)
12,O=C(O)c1ccc(S(=O)(=O)N(Cl)Cl)cc1,> 92 µM
13,OC[C@H]1O[C@@H]2O[C@H]3[C@H](O)[C@@H](O)[C@@H](O[C@H]4[C@H](O)[C@@H](O)[C@@H](O[C@H]5[C@H](O)[C@@H](O)[C@@H](O[C@H]6[C@H](O)[C@@H](O)[C@@H](O[C@H]7[C@H](O)[C@@H](O)[C@@H](O[C@H]8[C@H](O)[C@@H](O)[C@@H](O[C@H]1[C@H](O)[C@H]2O)O[C@@H]8CO)O[C@@H]7CO)O[C@@H]6CO)O[C@@H]5CO)O[C@@H]4CO)O[C@@H]3CO,> 92 µM
14,CCCN(CCC)S(=O)(=O)c1ccc(C(=O)O)cc1,> 92 µM
15,Oc1c(Cl)cc(Cl)c(Cl)c1Cc1c(O)c(Cl)cc(Cl)c1Cl,10.7 µM (active)

# Reference: PubChem BioAssay (NCATS)
